Rows were chosen to be rich in hits. Some 2.2% of all compounds tested hit in one or more screens of this group.
PHOSPHO1 inh = PubChem AID 1565; Phosphoethanolamine/phosphocholine phosphatase (Homo sapiens), Q8TCT1; recombinant PHOSPHO1, absorbance phosphatase assay; inhibition, % at 13.3 µM; hit rate 1.1% among 290,000; in the data active = inhibition above about 60%
PvdQ inh = P. aeruginosa PvdQ acylase inhibitors, primary screen, biochemical, fluorescence, plate reader and imaging, single point; PvdQ acylase [Pseudomonas aeruginosa LESB58]; purified PvdQ acylase; inhibition, % at 10 µM; hit rate 0.063% among 340,000; AID 488965, 2010; in the data active = inhibition above about 30%, passing the limit was not always enough; inconclusive = no clear call, values can overlap the other calls
Mot1-301 SUMO = yeast Mot1-301 growth rescue at high temperature, primary screen, SUMOylation pathway inhibitor project, S. cerevisiae, ATP luminescence, 38.5C; hit rate 1% among 320,000; growth rescue, % at 18.8 µM; S. cerevisiae Mot1-301 growth rescue; percent above DMSO median, 100 means doubled;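 active = every valid replicate shows activation above 250% relative to neutral control wells; inactive = the rest, any valid replicate at or below 250%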
JMJD2C inh = inhibitors of GASC-1 histone demethylase, primary screen, biochemical, fluorescence, DELFIA europium. hit rate 0.069% among 330,000. inhibition, % at 2.35 µM. Lysine-specific demethylase 4C (Homo sapiens), Q9H3R0. GST-JMJD2C(1-420) H3K9me3 demethylation;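 active = more than half of a compound's replicate wells show inhibition beyond 50%, single wells judged on their own value; inconclusive = some, but no more than half, of replicates pass 50% inhibition; inactive = no replicate passes 50% inhibition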;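 note: signal counts dimethyl H3K9 product captured on neutravidin plate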
p-CIP stab down = p/CIP-EGFP fusion destabilizers, primary screen, fluorescence, F442A cells; Q05BA5; 16 h; decrease of EGFP signal, % at 10 µM; hit rate 0.01% among 290,000; AID 1984, 2009;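 active = EGFP signal decrease of at least 30% at 10 µM or well 3 SD below plate mean, unless failing retest; inactive = the rest, including hits failing retest or dose response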
HDAC3 inhib = HDAC3 deacetylase inhibitors, primary screen, biochemical, fluorescence, cell-free homogeneous; AID 2718, 2010; inhibition, % at 8.3 µM; recombinant HDAC3, fluorogenic peptide/trypsin coupled; hit rate 0.15% among 320,000; in the data active = inhibition above about 26%, passing the limit was not always enough; inconclusive = no clear call, values can overlap the other calls
Target sequence (O15379 whole entry, looked up): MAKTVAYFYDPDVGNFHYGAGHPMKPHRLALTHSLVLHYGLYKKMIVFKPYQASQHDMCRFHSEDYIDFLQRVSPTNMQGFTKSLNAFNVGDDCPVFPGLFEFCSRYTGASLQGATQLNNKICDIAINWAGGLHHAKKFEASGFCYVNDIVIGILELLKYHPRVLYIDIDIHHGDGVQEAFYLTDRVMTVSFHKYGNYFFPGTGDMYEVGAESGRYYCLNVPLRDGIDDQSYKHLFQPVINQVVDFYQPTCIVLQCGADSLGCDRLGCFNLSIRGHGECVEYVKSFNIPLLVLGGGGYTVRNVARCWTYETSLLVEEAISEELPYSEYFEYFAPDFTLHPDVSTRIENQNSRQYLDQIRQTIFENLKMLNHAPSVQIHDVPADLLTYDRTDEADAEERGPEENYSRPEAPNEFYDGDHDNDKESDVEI
Hits are given with their value; i = inactive; ? = inconclusive; nt = not tested or not shown; + = active, no number; ! = not confirmed by another sample.

SMILES	PHOSPHO1 inh	PvdQ inh	Mot1-301 SUMO	JMJD2C inh	p-CIP stab down	HDAC3 inhib
O=S(=O)(c1ccc(Cl)cc1)N1CCSC1c1ccco1 (centres undefined)	68.2	i	i	i	i	i
O=S(=O)(c1ccc(N=C2NN=C(c3cc(F)ccc3F)CS2)cc1)N1CCOCC1	i	i	nt	nt	i	nt
NNc1ccc(Cl)c(C(=O)O)c1	88.2	i	i	i	i	i
COc1ccccc1OCCN1CSC(=S)N(C)C1	i	i	+	i	i	nt
CC(C)C[C@H](NC(=O)c1[nH]cnc1C(=O)Nc1ccccc1)C(=O)OC(C)(C)C	i	i	i	i	i	?
COc1ccc(CCNC(=O)Cn2c(=O)n(-c3ccc(C)c(F)c3)c(=O)c3sccc32)cc1OC	i	i	i	i	i	i
Cc1cc(O)c(C(C)C)cc1N=C1CSC(=O)N1	87	i	i	i	i	i
CCc1ccc(NC(=O)C(C)Oc2nnc(-c3cccs3)c(-c3cccs3)n2)cc1 (centres undefined)	i	i	i	i	i	i
COc1ccc(C(=O)CSc2nc(C)cc(=O)[nH]2)cc1	i	i	i	i	i	i
Cc1nnc2n(c1=O)N=C(c1ccc(Cl)cc1)CS2	i	i	i	i	i	59.5
CC(=O)NC/C(C)=N\Nc1ccc([N+](=O)[O-])cc1	i	i	279.2	i	i	i
Cc1cc(NC(=O)CSc2nnc(-c3ccc(Br)o3)n2Cc2ccccc2)no1	66.1	i	i	i	i	i
COc1ccc(CNC(=O)[C@@H](C)NC(=O)C2CCN(C(=O)[C@@H](N)CCSC)CC2)cc1	i	i	612.2	i	i	i
O=C(CNC1CC1)Nc1cc(C(F)(F)F)ccc1Cl	i	i	i	i	i	i
CCc1ccccc1NC(=O)CSc1nc(-c2ccccc2)nn1C(=O)c1cccc([N+](=O)[O-])c1	i	nt	i	i	i	i
Cc1ccc(-c2n[nH]c(=S)n2/N=C/C=C\c2ccccc2[N+](=O)[O-])cc1	92	i	i	i	i	i
Cc1cc([N+](=O)[O-])ccc1NC(=O)CSc1nncn1-c1ccccn1	i	i	737	i	i	i
CCN(CC)C(=O)c1[nH]cnc1C(=O)Nc1ccc(C)cc1	nt	i	i	i	nt	i
COc1ccc(N=Cc2nc(-c3ccccc3)oc2OC(C)=O)cc1	i	i	i	i	i	37.7
O=C1NC(=O)C(c2ccccc2)(c2ccccc2)N1	i	i	332!	i	i	i
Fc1ccc(-c2nnc3sc(C4COc5ccccc5O4)nn23)cc1 (centres undefined)	i	i	i	i	i	i
CCCOc1ccc(N2C(=O)CC(N3CCN(c4ccccc4F)CC3)C2=O)cc1 (centres undefined)	i	i	i	i	i	i
CCOC(=O)c1cnc(-c2ccccc2)nc1N(C)C	i	i	i	i	i	i
O=C(CSc1nnc(-c2cc3ccccc3cc2O)n1Cc1ccco1)c1ccc(F)cc1	81.4	i	i	i	i	i
O=C(CCc1nnc(Cc2c[nH]c3ccccc23)o1)NC(C1CC1)C1CC1	i	i	i	i	i	i
SMILES	PHOSPHO1 inh	PvdQ inh	Mot1-301 SUMO	JMJD2C inh	p-CIP stab down	HDAC3 inhib
O=C(CSc1nnc(COc2ccccc2)n1Cc1ccco1)c1ccc(F)cc1	77.5	i	i	i	i	i
CCn1c(COc2ccc(C(C)C)cc2)nnc1SCC(=O)Nc1nccs1	96.9	i	i	i	i	i
Cc1nc(NC(=O)/C=C/c2ccccc2)sc1C(=O)Nc1ccc(Cl)cc1	65	i	i	i	i	i
Cc1cc(NC(=O)CSc2nnc(-c3ccc([N+](=O)[O-])cc3)o2)no1	67.8	i	i	nt	i	i
C=CC[C@H](CC(=O)N(CCO)Cc1ccccc1)C(=O)N[C@H](COC(=O)[C@H](CC=C)CC(=O)OC(C)(C)C)Cc1c[nH]c2ccccc12	nt	i	nt	nt	nt	nt
O=C(Nc1ccccc1)C1Cc2ccccc2CN1C(=O)c1ccco1 (centres undefined)	i	i	i	i	i	i
Cc1cc(NC(=O)C2CCCCC2C(=O)O)ccc1NC(=O)c1ccccc1 (centres undefined)	i	i	i	i	i	i
O=C(NNC(=O)C1CCN(S(=O)(=O)c2ccccc2)CC1)c1ccccc1O	i	i	i	94.0	i	i
CC(C)(C)c1ccc(C(=O)CC(Sc2ccc(Cl)cc2)C(=O)O)cc1 (centres undefined)	i	i	532.9	i	i	i
O=[N+]([O-])c1ccc2nc(-c3ccc(Cl)cc3)n(OCc3ccccc3)c2c1	62.2	i	i	i	i	i
Cc1ccc(-n2c(C)nnc2SC(C)C(=O)N2CCCC2)cc1 (centres undefined)	i	i	285.2	i	i	i
Cc1ccc(C(=O)CCC(=O)OCC(=O)N(C)c2c(N)n(Cc3ccccc3)c(=O)[nH]c2=O)cc1	nt	i	i	i	nt	i
Cc1cc(Cl)ccc1NC(=O)CN(C)C1=NS(=O)(=O)c2ccccc21	nt	i	i	i	nt	i
CCOCC(=O)Nc1nnc(COc2ccc(Cl)cc2)s1	95.3	i	i	i	i	i
C=CC[C@@H](CC(=O)N(CCO)Cc1ccccc1)C(=O)N[C@@H](COC(=O)[C@H](CC=C)CC(=O)OC(C)(C)C)Cc1c[nH]c2ccccc12	nt	i	i	nt	nt	32.9
S=C1NCN(Cc2ccco2)CN1	i	i	i	i	i	i
Cc1c(CN2CCC(n3nccc3NC(=O)C3CCOC3)CC2)[nH]c2ccccc12 (centres undefined)	65.8	i	i	i	i	i
Cc1ccnc(NC(=O)c2cc([N+](=O)[O-])cc([N+](=O)[O-])c2)c1	64.7	i	nt	i	i	i
C[N+]1(CCOS(=O)C23CC4CC(CC(C4)C2)C3)CCOCC1 (centres undefined)	81	i	i	i	i	i
CCc1nnc(NC(=O)CSc2ccc(-c3ccco3)nn2)s1	72	i	i	i	i	i
COc1cc(NC(=O)c2ccco2)c(OC)cc1NC(=O)CSc1ncc(-c2ccc(F)cc2)[nH]1	74	i	i	i	i	i
CC(=O)Nc1ccc(C(=O)CSc2nccc(=O)[nH]2)cc1	i	i	i	i	i	62
CC(C)C(=O)Nc1ccccc1-c1nc2ccccc2[nH]c1=O	nt	i	i	i	i	i
O=C(NCc1cccnc1)Nc1cccc(Cl)c1Cl	i	i	i	i	i	i
O=c1oc(-c2ccco2)nc2c1cnn2-c1ccccc1	i	i	i	i	i	62
COc1ccc(NC(=O)C2CCCCC2)cc1S(=O)(=O)N1CCOCC1	nt	i	i	i	nt	i
O=C(Oc1ccccc1F)c1ccc2c(=O)n3c(nc2c1)CCC3	nt	i	i	?	nt	i
COc1c(O)cc2c(c1O)[C@@H]1O[C@H](CO)[C@@H](O)[C@H](O)C1OC2=O (some centres undefined)	nt	i	i	?	nt	i

Assay outcomes as filed in PubChem BioAssay.
